Test results from the supplement of paper PMC6897291.
Structures can show the parent of a compound that is named as a salt.

How the values were obtained:
U-2932 [1] = test: growth inhibition by drug alone (1 - RLU/untreated control) (fraction); higher = stronger inhibition; conditions: 177Lu-lilotomab satetraxetan 0 ug/ml
Summary of the method: (§1)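 RIVA or U-2932 cells, untreated or pretreated 18 h with a radiolabelled anti-CD37 antibody conjugate (~600 MBq/mg; 0.5 µg/ml RIVA, 1 µg/ml U-2932), were washed and seeded at 3,000 cells/well on plates pre-printed with the Selleck Cambridge Cancer Compound library. Doses were 10/100 nM (RIVA) or 10/1,000 nM (U-2932). RealTime-Glo luminescence was read daily from day 3 after 1 h at 37°C. Growth inhibition is 1 − RLU/mean of 48 untreated no-drug wells per plate.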

RIVA [2] = test: as above; conditions: 177Lu-lilotomab satetraxetan 0 ug/ml
Summary of the method: as §1

U-2932 [3] = test: growth inhibition by drug plus 177Lu-lilotomab satetraxetan (1 - RLU/untreated control) (fraction); higher = stronger inhibition; conditions: 177Lu-lilotomab satetraxetan 1 ug/ml
Summary of the method: as §1

RIVA [4] = test: as above; conditions: 177Lu-lilotomab satetraxetan 0.5 ug/ml
Summary of the method: as §1

Compound	growth inhibition by drug alone (U-2932 [1]; 10 nM, time (day): 3)	growth inhibition by drug alone (U-2932 [1]; 10 nM, time (day): 4)	growth inhibition by drug alone (U-2932 [1]; 10 nM, time (day): 5)	growth inhibition by drug alone (U-2932 [1]; 10 nM, time (day): 6)	growth inhibition by drug alone (U-2932 [1]; 1000 nM, time (day): 3)	growth inhibition by drug alone (U-2932 [1]; 1000 nM, time (day): 4)	growth inhibition by drug alone (U-2932 [1]; 1000 nM, time (day): 5)	growth inhibition by drug alone (U-2932 [1]; 1000 nM, time (day): 6)	growth inhibition by drug alone (RIVA [2]; 10 nM, time (day): 3)	growth inhibition by drug alone (RIVA [2]; 10 nM, time (day): 4)	growth inhibition by drug alone (RIVA [2]; 10 nM, time (day): 5)	growth inhibition by drug alone (RIVA [2]; 10 nM, time (day): 6)	growth inhibition by drug alone (RIVA [2]; 100 nM, time (day): 3)	growth inhibition by drug alone (RIVA [2]; 100 nM, time (day): 4)	growth inhibition by drug alone (RIVA [2]; 100 nM, time (day): 5)	growth inhibition by drug alone (RIVA [2]; 100 nM, time (day): 6)	growth inhibition by drug plus 177Lu-lilotomab satetraxetan (U-2932 [3]; 10 nM, time (day): 3)	growth inhibition by drug plus 177Lu-lilotomab satetraxetan (U-2932 [3]; 10 nM, time (day): 4)	growth inhibition by drug plus 177Lu-lilotomab satetraxetan (U-2932 [3]; 10 nM, time (day): 5)	growth inhibition by drug plus 177Lu-lilotomab satetraxetan (U-2932 [3]; 10 nM, time (day): 6)	growth inhibition by drug plus 177Lu-lilotomab satetraxetan (U-2932 [3]; 1000 nM, time (day): 3)	growth inhibition by drug plus 177Lu-lilotomab satetraxetan (U-2932 [3]; 1000 nM, time (day): 4)	growth inhibition by drug plus 177Lu-lilotomab satetraxetan (U-2932 [3]; 1000 nM, time (day): 5)	growth inhibition by drug plus 177Lu-lilotomab satetraxetan (U-2932 [3]; 1000 nM, time (day): 6)	growth inhibition by drug plus 177Lu-lilotomab satetraxetan (RIVA [4]; 10 nM, time (day): 3)	growth inhibition by drug plus 177Lu-lilotomab satetraxetan (RIVA [4]; 10 nM, time (day): 4)	growth inhibition by drug plus 177Lu-lilotomab satetraxetan (RIVA [4]; 10 nM, time (day): 5)	growth inhibition by drug plus 177Lu-lilotomab satetraxetan (RIVA [4]; 10 nM, time (day): 6)	growth inhibition by drug plus 177Lu-lilotomab satetraxetan (RIVA [4]; 100 nM, time (day): 3)	growth inhibition by drug plus 177Lu-lilotomab satetraxetan (RIVA [4]; 100 nM, time (day): 4)	growth inhibition by drug plus 177Lu-lilotomab satetraxetan (RIVA [4]; 100 nM, time (day): 5)	growth inhibition by drug plus 177Lu-lilotomab satetraxetan (RIVA [4]; 100 nM, time (day): 6)
O=C(Nc1ccc(OC(F)(F)F)cc1)c1sccc1NCc1ccnc2ccccc12	0.0561	-0.00441	-0.0537	-0.177	0.00246	-0.0266	-0.0424	-0.000118	-0.0142	-0.0478	-0.122	-0.26	-0.426	-0.341	-0.386	-0.562	-0.0212	0.051	0.0902	0.117	-0.0347	0.0399	0.0489	0.0855	0.534	0.568	0.593	0.603	0.0922	0.306	0.33	0.355
CCn1c(-c2nonc2N)nc2cnc(Oc3cccc(NC(=O)c4ccc(OCCN5CCOCC5)cc4)c3)cc21	-0.134	-0.155	-0.145	-0.41	0.0463	0.0519	0.129	0.357	-0.232	-0.237	-0.286	-0.351	-0.202	-0.237	-0.215	-0.241	-0.198	-0.145	-0.0619	0.0328	0.279	0.292	0.374	0.603	0.46	0.522	0.558	0.578	0.439	0.515	0.547	0.569
CN1CC[C@H](c2c(O)cc(O)c3c(=O)cc(-c4ccccc4Cl)oc23)[C@H](O)C1 [Flavopiridol hydrochloride]	-0.0754	-0.0311	-0.0181	0.00401	0.957	0.967	0.974	0.979	-0.111	-0.116	-0.189	-0.255	0.504	0.533	0.499	0.385	-0.0108	0.0505	0.0958	0.189	0.965	0.972	0.978	0.983	0.521	0.567	0.566	0.567	0.615	0.69	0.704	0.72
Cc1cc(Nc2cc(N3CCN(C)CC3)nc(Sc3ccc(NC(=O)C4CC4)cc3)n2)n[nH]1 [VX-680 (MK-0457, Tozasertib)]	0.0135	-0.0133	-0.0455	-0.102	0.116	0.0957	0.0508	0.219	-0.0364	-0.0738	-0.11	-0.195	-0.135	-0.125	-0.0167	0.173	-0.00926	0.0675	0.118	0.172	0.272	0.279	0.311	0.494	0.594	0.628	0.652	0.658	0.458	0.547	0.616	0.727
CC/C(=C(\c1ccccc1)c1ccc(OCCN(C)C)cc1)c1ccccc1 [Tamoxifen Citrate (Nolvadex)]	0.0699	0.0582	-0.0313	-0.0576	0.106	0.0715	-0.0226	0.0641	0.0612	0.0931	0.0782	-0.0872	0.551	0.381	0.352	0.322	0.0801	0.126	0.2	0.206	0.075	0.103	0.172	0.27	0.602	0.651	0.667	0.656	0.78	0.78	0.788	0.802
CN(C)CCCN=c1c2ccccc2n(C)c2[nH]c(=O)n(C)c(=O)c12	0.111	0.0704	-0.00376	-0.0149	0.0731	0.0794	0.011	0.0933	0.0709	0.0541	0.026	-0.0499	-0.0848	-0.0419	-0.079	-0.137	0.0369	0.0857	0.138	0.24	0.0936	0.125	0.147	0.272	0.529	0.576	0.589	0.604	0.563	0.592	0.601	0.604
CO[C@H]1C[C@@H]2CC[C@@H](C)[C@@](O)(O2)C(=O)C(=O)N2CCCC[C@H]2C(=O)O[C@H]([C@H](C)C[C@@H]2CC[C@@H](OCCO)[C@H](OC)C2)CC(=O)[C@H](C)/C=C(\C)[C@@H](O)[C@@H](OC)C(=O)[C@H](C)C[C@H](C)/C=C/C=C/C=C/1C [Everolimus (RAD001)]	0.744	0.686	0.591	0.52	0.743	0.728	0.667	0.605	0.776	0.768	0.744	0.653	0.811	0.826	0.827	0.801	0.69	0.625	0.558	0.538	0.719	0.729	0.706	0.702	0.821	0.838	0.833	0.788	0.833	0.865	0.876	0.873
COc1nc(-c2ccc3c(c2)OCO3)n(-c2ccc(NC(=O)CSc3ccccc3)cc2)n1 [SecinH3]	-0.0611	-0.0455	-0.0236	0.124	-0.143	-0.0966	-0.134	-0.195	-0.242	-0.224	-0.27	-0.428	-0.311	-0.358	-0.334	-0.394	-0.0793	-0.0496	-0.0101	0.122	-0.197	-0.087	-0.0724	-0.0297	0.275	0.448	0.482	0.494	0.323	0.424	0.437	0.419
O=C1CN2Cc3c(ccc(Cl)c3Cl)N=C2N1 [Anagrelide]	0.0875	0.0814	0.0131	-0.134	0.102	0.0873	-0.0302	-0.00421	-0.0185	0.0438	-0.0392	-0.302	-0.0533	0.019	0.0156	-0.0326	0.101	0.141	0.208	0.23	0.0939	0.117	0.178	0.243	0.547	0.616	0.633	0.635	0.54	0.612	0.625	0.631
O=c1[nH]nc(Sc2ncc([N+](=O)[O-])s2)n1-c1ccc2c(c1)OCCO2	-0.0286	-0.0355	-0.112	-0.247	-0.00347	0.024	-0.0622	-0.12	0.00609	-0.0273	-0.0872	-0.35	-0.0796	-0.0567	-0.0833	-0.162	0.0134	0.0456	0.0435	0.142	0.369	0.406	0.362	0.409	0.41	0.525	0.54	0.553	0.424	0.457	0.468	0.445
O=C1c2ccccc2-c2nc3nonc3nc21	0.122	0.0829	-0.0474	-0.0365	0.144	0.236	0.193	0.28	-0.0244	-0.0693	-0.283	-0.811	-0.571	-0.488	-0.554	-0.831	0.0325	0.0601	0.0603	0.0121	0.496	0.527	0.536	0.582	0.417	0.519	0.528	0.542	0.116	0.288	0.31	0.332
Nc1ccccc1NC(=O)c1ccc(CNc2nccc(-c3cccnc3)n2)cc1 [Mocetinostat (MGCD0103)]	0.00982	0.0102	0.0298	0.152	0.868	0.878	0.889	0.91	-0.0534	-0.0971	-0.0989	-0.142	0.358	0.254	0.208	0.152	-0.0242	-0.00346	0.0145	0.11	0.876	0.893	0.907	0.934	0.466	0.553	0.579	0.576	0.681	0.692	0.705	0.7
Nc1nc(Cl)nc2c1ncn2[C@@H]1O[C@H](CO)[C@@H](O)[C@@H]1F [Clofarabine]	0.0673	0.0292	-0.0979	-0.0594	0.929	0.958	0.972	0.979	-0.085	-0.0539	-0.15	-0.383	0.384	0.685	0.781	0.827	0.00886	0.0897	0.102	0.0953	0.925	0.961	0.977	0.985	0.51	0.568	0.575	0.586	0.872	0.923	–	–
